Experimental data as given in PubChem BioAssay (NCATS).
Inconclusive results are not listed. Where a call stands in place of a potency, no number is given. Active and inactive are the calls of the source. Calls follow the shape of the dose curve; as a rule, active = well fitted inhibition curve with a large enough effect; inconclusive = small, poorly fitted or top-dose-only effect; inactive = flat fitted curve, though single readings scatter.

What follows are compounds tested against Calcium and integrin-binding protein 1 (Homo sapiens) (UniProt Q99828) (assay: Primary qHTS for Identification of Calcium Integrin Binding Protein 1 (CIB1) Competitor (AID 1508620; also: top concentration of the series differs between compounds)). Settings: CIB1-GST / FITC-alphaIIb peptide fluorescence polarization; series mostly up to 114 µM.
Chain of Calcium and integrin-binding protein 1 (Homo sapiens) (Q99828 whole entry, looked up): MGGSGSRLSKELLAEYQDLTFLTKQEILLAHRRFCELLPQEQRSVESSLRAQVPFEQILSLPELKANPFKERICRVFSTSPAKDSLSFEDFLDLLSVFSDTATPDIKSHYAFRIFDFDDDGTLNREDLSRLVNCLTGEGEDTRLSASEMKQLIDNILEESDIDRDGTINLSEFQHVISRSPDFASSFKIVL
In short: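 Fluorescence polarization competition: GST-tagged CIB1 (1 uM final) preincubated with compound 15 min at room temperature, then FITC-labelled alphaIIb peptide (100 nM final) added. After 15 min at room temperature, polarization read at Ex 480/Em 540.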
With O=C1c2ccccc2C(=O)N1c1nccs1 the Potency was “inactive”.
For Cc1ccccc1-c1ccc(NC(=O)c2cccs2)cn1, the Potency was “inactive”.
With CN(C(=O)Nc1ccc2ccccc2c1)c1nnc(-c2ccncc2)s1 the Potency was “inactive”.
For CC(C)(C)NS(=O)(=O)c1cccc(Nc2nn3c(=O)c4ccccc4nc3s2)c1, the Potency was “inactive”.
In the case of COc1ccc(OC)c(C2=Nn3c(nnc3-c3cc(OC)ccc3OC)SC2)c1, the Potency is reported as “inactive”.
O=[S+]([O-])(Nc1cnc2ccccc2c1)c1ccc(NCc2ccc(Cl)cc2O)cc1 was tested, and the Potency was “inactive”.
With COc1ccc(-c2ccc(=O)n(CC(=O)NCCc3ccccc3)n2)cc1 the Potency was “inactive”.
With COc1ccc(N2Cc3cccc(C(=O)O)c3C2=O)cc1OC the Potency was “inactive”.
With O=C(/C=C/c1cccnc1)Nc1cccc([S+](=O)([O-])Nc2ccccc2F)c1 the Potency was “inactive”.
With COc1cc(O)c(C(CC(=O)N2CCC(Cc3ccccc3)CC2)c2ccc(C)cc2)c(OC)c1 (centres undefined) the Potency was “inactive”.
COc1ccc(OC)c(-c2nnc3n2N=C(c2c(OC)cccc2OC)CS3)c1 was tested, and the Potency was “inactive”.
Oc1ccc(CNc2ccc3ccccc3n2)c2cccnc12 was tested, and the Potency was “inactive”.
In the case of COc1cccc(CNc2ccc(S(=O)(=O)Nc3nccs3)cc2)c1, the Potency is reported as “inactive”.
Oc1cc(NCc2ccccc2)cc2cccnc12 was tested, and the Potency was “inactive”.
For O=S(=O)(c1ccc2c(c1)OCCO2)N1CCN(S(=O)(=O)c2ccccn2)CC1, the Potency was “inactive”.
In the case of COc1ccccc1C(=O)OCC#CCSc1nnc(-c2cccc3ccccc23)o1, the Potency is reported as “inactive”.
CCOC(=O)c1ccc(-c2ccc3ncnc(NCc4ccc(C)o4)c3c2)o1 was tested, and the Potency was “inactive”.
O=S(=O)(Nc1nccs1)c1ccc(NCc2cccc(O)c2)cc1 was tested, and the Potency was “inactive”.
Cc1cc(C)n2ncc(C(=O)Nc3ccc4c(c3)OCO4)c2n1 was tested, and the Potency was “inactive”.
In the case of Cc1cc2c(s1)c1cnn(Cc3ccc(Cl)cc3)c(=O)c1n2C, the Potency is reported as “inactive”.
For Cc1scc2c1C(=O)NS2(=O)=O, the Potency was “inactive”.
CCOc1ccc(CCNC(=O)C2CCCCC2)cc1OCC was tested, and the Potency was “inactive”.
In the case of Cc1ccc(C(=O)NC2CCN(C#N)CC2)cc1, the Potency is reported as “inactive”.
In the case of Cc1cc(C)nc(NC(=S)N2CCN(c3nccc4occc34)CC2)c1, the Potency is reported as “inactive”.
In the case of c1ccc(CN(Cc2ccccc2)Cc2nnc(-c3cc4ccccc4[nH]3)o2)cc1, the Potency is reported as “inactive”.
With Cc1ccc(C2N=C(Nc3nc4ccccc4o3)NC3=C2C(=O)CCC3)s1 (centres undefined) the Potency was “inactive”.
N[C@@H](Cc1ccccc1)C(=O)Nc1ccc(Cl)cc1C(=O)c1ccc[nH]1 was tested, and the Potency was “inactive”.
For O=C(Nc1ccc(Cl)c(Cl)c1)Nc1ccc(-c2ccncc2)s1, the Potency was “inactive”.
For Cc1cc(-c2nnc3n2CCCCCC3)c(C)n1-c1ccccc1, the Potency was “inactive”.
With NC(=O)C1CCN(c2nc(-c3ccc(Oc4ccccc4)cc3)cs2)CC1 the Potency was “inactive”.
O=[S+]([O-])(Nc1ccc(-c2ccccc2)cc1)c1ccc(NCc2ccc(Cl)cc2O)cc1 was tested, and the Potency was “inactive”.
In the case of N#Cc1nc(Nc2ccccc2)nc(NC2CCCC2)n1, the Potency is reported as “inactive”.
With COc1cccc(Nc2nc(C#N)nc(NC3CCCC3)n2)c1 the Potency was “inactive”.
With N#Cc1nc(Nc2ccc(-c3ccccc3)cc2)nc(NC2CCCC2)n1 the Potency was “inactive”.
O=C(Nc1ccc2ccccc2c1)Nc1nnc(-c2ccccc2)s1 was tested, and the Potency was “inactive”.
For Cc1cc(C)nc(NC(=S)N2CCN(c3ncc(Cl)cc3Cl)CC2)c1, the Potency was “inactive”.
In the case of O=C(Nc1ncc(Cc2ccc(C(F)(F)F)cc2)s1)c1ccco1, the Potency is reported as “inactive”.
With CCOC(=O)C1CCN(C(=O)CNC(=O)Nc2ccccc2Cl)CC1 the Potency was “inactive”.
Cc1cc2c(s1)c1cnn(Cc3cccc(Br)c3)c(=O)c1n2C was tested, and the Potency was “inactive”.
